The results in this text go back to PubChem BioAssay AID1345085 (National Center for Advancing Translational Sciences (NCATS), 2018).

Inconclusive results are not listed. Unmarked numbers belong to inactive results. Active and inactive are the calls of the source. Calls follow the shape of the dose curve; as a rule, active = well fitted cell-killing curve with a large enough effect; inconclusive = small, poorly fitted or top-dose-only effect, or effect the other way; inactive = no such curve, though single readings can be large or run the other way.
% is scaled to controls: 0 for no effect and ±100 for the full control effect; potency is read from the fitted curve at half-maximal effect.

The assay has as its system Es-2. Briefly: Confirmatory qHTS for gynecologic anti-cancer compounds from libraries of approved drugs and bioactive compounds. Also: nearly all actives have a fitted effect of over 55% in size. Particulars: gynecologic cancer cell panel viability, ATPlite luminescence, 48 h; series mostly up to 57.6 µM; activity change, negative = viability loss: at the top concentration. The procedure, abridged: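 IC50 values derive from an ATPlite ATP-content luminescence assay following 48 h treatment at 37 C. Each compound ran as an 11-concentration, threefold series (57.5 uM to 0.977 nM); HEK 293T served as control line for selectivity index.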
(In qHTS, concentration-response curves come from the screen itself.)
For the molecule `COc1cc2c(cc1-c1c(C)noc1C)ncc1[nH]c(=O)n(C(C)c3ccccn3)c12` (stereo unspecified), the Potency is 2.17 µM (active).

For the molecule `Cc1cnc(Nc2ccc(CN3CCOCC3)cc2)nc1Nc1cccc(S(=O)(=O)NC(C)(C)C)c1`, the Potency was 4.32 µM (active).

For `COc1ccc2c(c1)c(CC(=O)O)c(C)n2C(=O)c1ccc(Cl)cc1`, the “activity change, negative = viability loss” value is -5.45%.

Turning to `CN(C)CCC(CSc1ccccc1)Nc1ccc(S(=O)(=O)NC(=O)c2ccc(N3CCN(Cc4ccccc4-c4ccc(Cl)cc4)CC3)cc2)cc1[N+](=O)[O-]` (stereo unspecified), the Potency is 4.85 µM (active).

For the molecule `Cc1nc(Nc2ncc(C(=O)Nc3c(C)cccc3Cl)s2)cc(N2CCN(CCO)CC2)n1`, the Potency was 13.7 µM (active).

In the case of `Cc1nc(N)nc(N)c1-c1ccc(Cl)c(Cl)c1`, the Potency is 1.37 µM (active).

Consider `Cc1ccccc1C(OCCN(C)C)c1ccccc1` (stereo unspecified), for which the “activity change, negative = viability loss” value was 6.47%.

On to `O=C(CCCCCCNC(=O)c1cnc(N(c2ccccc2)c2ccccc2)nc1)NO`, for which the Potency is 13.7 µM (active).

As for `O=C(CCCCCCC(=O)Nc1ccccc1)NO`, the Potency was 3.06 µM (active).

As to `CNC(=O)c1ccccc1Sc1ccc2c(/C=C/c3ccccn3)n[nH]c2c1`, the Potency was 19.3 µM (active).

Consider `Nc1nc(=S)c2[nH]cnc2[nH]1`, for which the Potency was 3.43 µM (active).

As to `COc1cc(F)c(F)c(Nc2ccc(I)cc2F)c1NS(=O)(=O)C1(CC(O)CO)CC1` (stereo unspecified), the Potency was 3.85 µM (active).

Take `Cc1cc(Nc2nc(N[C@@H](C)c3ccc(F)cc3)c(C#N)cc2F)n[nH]1`: the Potency was 21.7 µM (active).

With `COc1cc(N2CCC(N3CCN(C)CC3)CC2)ccc1Nc1ncc(Cl)c(Nc2ccccc2S(=O)(=O)C(C)C)n1`, the Potency was 24.3 µM (active).

`COc1cc(Nc2c(C#N)cnc3cc(OCCCN4CCN(C)CC4)c(OC)cc23)c(Cl)cc1Cl`: the Potency is 21.7 µM (active).

As for `Cn1c(=O)c(-c2c(Cl)cccc2Cl)cc2cnc(Nc3cccc(C(=O)O)c3)nc21`, the Potency is 2.73 µM (active).

On to `CCCCc1nc2cc(/C=C/C(=O)NO)ccc2n1CCN(CC)CC`, for which the Potency was 1.09 µM (active).

Consider `COC(C)(C)CCn1nc(Nc2c(C)cccc2C)c2cnc(Nc3ccc(OCCN4CCCC4)c(F)c3)nc21`, for which the “activity change, negative = viability loss” value is -21%.

Regarding `COc1cc2ncnc(Nc3ccc(F)c(Cl)c3)c2cc1OCCCN1CCOCC1`, the “activity change, negative = viability loss” value is -2.6%.

For the molecule `COCCOc1ccc2c(c1)ncn2-c1ccc2cccc(N3CCC(N)CC3)c2n1`, the Potency is 6.11 µM (active).

For `O=C(NOCC1CC1)c1ccc(F)c(F)c1Nc1ccc(I)cc1Cl`, the Potency is 1.53 µM (active).

As for `CN(C)C(CCOc1cccc2ccccc12)c1ccccc1` (stereo unspecified), the “activity change, negative = viability loss” value is -16.9%.

For `CC[C@@]1(O)C(=O)OCc2c1cc1n(c2=O)Cc2c-1nc1ccccc1c2/C=N/OC(C)(C)C`, the Potency was 0.0153 µM (active).

Consider `C[C@@H](Oc1cc(-c2cnn(C3CCNCC3)c2)cnc1N)c1c(Cl)ccc(F)c1Cl`, for which the Potency is 15.3 µM (active).

In the case of `CN(C)C/C=C/C(=O)Nc1cc2c(Nc3ccc(F)c(Cl)c3)ncnc2cc1OC1CCOC1` (stereo unspecified), the Potency is 15.3 µM (active).

In the case of `Nc1ncnc2c1ncn2[C@@H]1O[C@H](CO)C[C@H]1O`, the “activity change, negative = viability loss” value was 0.037%.

For `CN(C)CC/C=C1\c2ccccc2COc2ccccc21`, the “activity change, negative = viability loss” value is 14.1%.

On to `COc1cc2c(c(OC)c1OC)-c1ccc(OC)c(=O)cc1[C@@H](NC(C)=O)CC2`, for which the Potency was 0.0708 µM (active).

In the case of `OC[C@H]1O[C@@H](n2cnc3c(=S)nc[nH]c32)[C@H](O)[C@@H]1O`, the Potency is 4.85 µM (active).

`CC(C)C[C@H](NC(=O)[C@@H](NC(=O)c1cccc(-c2ccccc2)n1)[C@@H](C)O)B(O)O`: the Potency was 0.0685 µM (active).

Take `CCN(CC)CCNC(=O)c1c(C)[nH]c(/C=C2\C(=O)Nc3ccc(F)cc32)c1C`: the Potency was 25.1 µM (active).

`CCOc1cc2ncc(C#N)c(Nc3ccc(F)c(Cl)c3)c2cc1NC(=O)/C=C/CN(C)C`: the Potency is 24.3 µM (active).

On to `CC1=C(CO)C(=O)O[C@@H]([C@@H](C)[C@H]2CC[C@H]3[C@@H]4C[C@H]5O[C@]56[C@@H](O)C=CC(=O)[C@]6(C)[C@H]4CC[C@]23C)C1`, for which the Potency is 2.66 µM (active).

As to `O=C(NOC[C@H](O)CO)c1ccc(F)c(F)c1Nc1ccc(I)cc1F`, the Potency was 0.344 µM (active).

On to `Cc1ccc(C(=O)Nc2ccc(CN3CCN(C)CC3)c(C(F)(F)F)c2)cc1C#Cc1cnc2cccnn12`, for which the Potency is 6.11 µM (active).

On to `Cc1[nH]c2ccccc2c1CCNCc1ccc(/C=C/C(=O)NO)cc1`, for which the Potency is 0.172 µM (active).
